# Screening data (PubChem)
# IL1B secr inh: qHTS for Inhibitors of Inflammasome Signaling: IL-1-beta AlphaLISA Primary Screen | THP-1 LPS/ATP IL-1B secretion, AlphaLISA, 16 h; hits give low values | activity change, % at 57.5 µM | actives 4.7% (n = 360,000) | AID 743279, 2014; in the data active = activity change below about -50%; inconclusive = mostly about -30% to -49%; also: % is scaled to controls: 0 for no effect and ±100 for the full control effect
#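 Secreted IL-1B measured by AlphaLISA bead assay after 16 h compound exposure of THP-1 cells; compounds (final up to 57.5 uM) added 1 h before LPS (250 ng/mL) and ATP (1.25 mM) stimulation; lower signal means less secretion.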
# DT40 TDP1 no CPT: qHTS for Inhibitors of human tyrosyl-DNA phosphodiesterase 1 (TDP1): qHTS in cells in absence of CPT; DT40 Tdp1-/- hTDP1 cells, no CPT, ATP luminescence, 48 h; Potency, µM (top dose mostly 46.2 µM), inactives show at the highest dose activity change, negative = growth inhibition, actives largely listed as inhibitors; AID 686978, 2013; actives 15% (n = 420,000); also: potency is read from the fitted curve at half-maximal effect; % is scaled to controls: 0 for no effect and ±100 for the full control effect; nearly all actives have a fitted effect of over 55% in size
#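 Compound effects on proliferation are scored in DT40 Tdp1-/-;hTDP1 cells in the absence of CPT. ATP levels (CellTiter-Glo luminescence) are recorded after a ≥48 hr, 37 °C incubation.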
# ClpP mod: qHTS Assay for Activators of ClpP; actives 1.9% (n = 340,000); Potency, µM (series often up to 57.5 µM), inactives show at the top dose activity change, negative = active; purified B. subtilis ClpP, FRET peptide cleavage, 20 min; ATP-dependent Clp protease proteolytic subunit (Bacillus subtilis (strain 168)), P80244; active = well fitted falling curve with a large enough effect; inconclusive = small, poorly fitted or top-dose-only effect; inactive = no such curve, though single readings can be large or run the other way; also: potency is read from the fitted curve at half-maximal effect; the source files actives as falling curves though it sought activators and does not explain the sign; nearly all actives have a fitted effect of over 65% in size
#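 ClpP 10 microg/mL final, pH 8 Tris/KCl buffer with BSA, glycerol, Tween-20; compound pinned in; FRET-FV substrate; RT 20 min; Ex320/Em430; ΔFRET vs ADEP 5.8 microM, DMSO, no enzyme.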
# TDP1 cell CPT: qHTS for Inhibitors of human tyrosyl-DNA phosphodiesterase 1 (TDP1): qHTS in cells in presence of CPT. chicken DT40 Tdp1-/-;hTDP1 cells + 20 nM CPT, ATP luminescence, 48 h. AID 686979, 2013. Potency, µM (series often up to 46.2 µM), for inactives: at the highest dose activity change, negative = growth inhibition, usual class: inhibitors. actives 12% (n = 420,000); also: potency is read from the fitted curve at half-maximal effect; % is scaled to controls: 0 for no effect and ±100 for the full control effect; nearly all actives have a fitted effect of over 55% in size
#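 Chicken DT40 Tdp1-/- cells complemented with human TDP1, 400 cells/well, exposed to compounds plus 20 nM camptothecin for at least 48 h at 37 C; viability read as ATP content by CellTiter-Glo luminescence.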
# DRD3 agonist: qHTS of D3 Dopamine Receptor Agonist: qHTS; AID 652048, 2013; actives 0.58% (n = 410,000); D3R DiscoveRx beta-arrestin cells, luminescence, 90 min; max activation, %; D(3) dopamine receptor (Homo sapiens), P35462; in the data active = max activation above about 30%; also: 0% is about no effect
#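 Agonist mode: compounds and dopamine controls were applied to plated cells for 90 min at 37 degrees C after an overnight attachment at 1500 cells/well. Luminescent read-out followed 30 - 60 minutes at room temperature with DiscoveRx detection reagent.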
# DRD3 antagonist: qHTS of D3 Dopamine Receptor Antagonist: qHTS; D3R cells, DiscoveRx beta-arrestin luminescence, antagonist mode; hits give low values; D(3) dopamine receptor (Homo sapiens), P35462; max response, negative = inhibition, %; actives 2.5% (n = 360,000); AID 652054, 2013; in the data active = max response below about -50%; inconclusive = no clear call, values can overlap the other calls; also: % is scaled to controls: 0 for no effect and ±100 for the full control effect
#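 Cells plated overnight at 1500 cells/well, then exposed to library compounds with dopamine controls for 90 minutes at 37 degrees C. DiscoveRx reagent added for 30–60 minutes at room temperature; luminescence read, quantitative HTS format.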
# Numbers without * were called inactive; i = inactive; u = inconclusive; x = not tested or not shown; ! = not active in a repeat. This is a sample that favours compounds with a hit; in the whole collection about 21% have one here. Unless noted, calls follow the shape of the dose curve; as a rule, active = well fitted inhibition curve with a large enough effect; inconclusive = small, poorly fitted or top-dose-only effect; inactive = flat fitted curve, though single readings scatter.
SMILES,IL1B secr inh,DT40 TDP1 no CPT,ClpP mod,TDP1 cell CPT,DRD3 agonist,DRD3 antagonist
Cc1ccc(/C=N/n2c(-c3ccccc3)csc2=S)cc1,x,u,x,15µM*,-15,x
CCOC(=O)C(NC(=O)CCl)(Nc1ccc(C(O)(C(=O)OCC)C(F)(F)F)cc1)C(F)(F)F (stereo unspecified),-89*,u,-1%,u,0,-26
CCCC[C@H]1C(=O)O[C@H](C)[C@H](NC(=O)c2cccc(NC=O)c2OC)C(=O)O[C@@H](C)[C@@H]1OC(=O)CC(C)C,x,6.7µM*,x,u,x,x
CCc1nnc(NS(=O)(=O)c2ccc(N=Cc3c(O)n(-c4ccc(Cl)cc4)c(=O)[nH]c3=O)cc2)s1,-10,u,x,u,1,14
CC(=O)N1CC2CC(C1)c1cccc(=O)n1C2 (stereo unspecified),x,-2%,x,14%,x,x
Cc1c2cnn(CC(=O)N3CCC4(CC3)OCCO4)c(=O)c2c(C)n1Cc1cccc(Cl)c1,-2,-26%,-21%,u,-5,-3
C[C@]12CCC(=O)CC1CCC1C2CC[C@]2(C)C(OC(=O)CCC(=O)O)CCC12 (stereo partly specified),17,-29%,1%,17%,7,0
O=C(CCn1c(=O)oc2ccccc21)N1CCN(C(c2ccccc2)c2ccccc2)CC1,-65*,u,1%,16µM*,5,-18
O=C1CN=C(c2ccccc2)c2oc3ccc(Br)cc3c2N1,12,u,-3%,-19%,0,-11
Cc1ccc(NC(=O)COC(=O)CCc2c[nH]c3ccccc23)cc1[N+](=O)[O-],13,9%,1%,u,5,16
COc1ccccc1OP(=O)(Nc1cccnc1)Oc1ccccc1OC,3,12µM*,-1%,u,7,62
O=C(c1ccccc1F)c1cn(Cc2ccc(F)cc2)c2ccccc12,u,u,-2%,16µM*,-7,6
Cc1nn(Cc2ccccc2)c(C)c1C=C1C(=O)NC(=O)NC1=O,-106*,-2%,-3%,7%,7,16
COc1ccc(CCNC(=O)c2ccc3c(c2)N(Cc2cccc(Cl)c2)C(=O)CS3)cc1OC,x,23µM*,-14%,21µM*,1,x
CCCCCc1nc2ccccc2c(=O)n1-c1ccc(Cl)cc1[N+](=O)[O-],9,u,3%,u,29,19
COc1ccc2c(c1O)[C@]13CCN(C)[C@H](C2)[C@@H]1CCC(=O)C3,0,16%,-2%,-18%,0,-2
CNC(C)Cc1ccccc1Sc1ccc(O)cc1 (stereo unspecified),-17,u,0%,u,-21,-73*
COc1ccc(CC(=O)NC(=S)NNC(=O)COc2c(C)cccc2C)cc1,22,16µM*,1%,16µM*,-9,u
NC(Cc1ccccc1)c1csc(Nc2ccccn2)n1 (stereo unspecified),-19,u,-5%,u,-16,-19
CCCCCCC(=O)c1c(O)n(-c2ccc(OC)cc2)c(=O)[nH]c1=O (tested in a mixture with another compound),20,26µM*,-2%,-29%,4,-11
CN(CCCC(=O)c1cccnc1)N=O,x,4%,x,0%,x,x
C[C@H](CO)N1C[C@H](C)[C@@H](CN(C)C(=O)Nc2ccc(C(F)(F)F)cc2)Oc2c(NS(=O)(=O)c3cccs3)cccc2C1=O,-5,u,1%,u,-26,10
Nc1nc(N)c2cnnn2n1,22,-1%,x,8%,3,-5
CC(=O)OC1CC2C(C)(C)C(O)C=C[C@@]2(C)C2CC[C@]3(C)C(=CC(=O)OC3c3ccoc3)[C@]12C (stereo partly specified),x,-27%,x,-3%,x,x
CCN(CC)C(=O)c1ccc(NC(=O)COc2ccc(-c3nn(C)c(=O)c4ccccc34)cc2)cc1,5,u,-8%,16µM*,19,46
SMILES,IL1B secr inh,DT40 TDP1 no CPT,ClpP mod,TDP1 cell CPT,DRD3 agonist,DRD3 antagonist
CN1C[C@@H](CO)C=C2c3cccc4[nH]cc(c34)CC21 (stereo partly specified),x,-24%,x,10%,x,x
CCCCCOc1ccc(C2SC(=O)NC2=O)cc1OCC (stereo unspecified),x,u,x,u,8,x
CC(=O)c1cn(Cc2ccccc2F)c2ccccc12,-4,4.6µM*,-2%,8.2µM*,7,4
C=CC[C@]1(O)CC[C@H]2[C@@H]3CCC4=CCCC[C@@H]4[C@H]3CC[C@@]21C,x,0%,x,-29%,1,x
COc1cc(/C=N/Nc2ccc(S(N)(=O)=O)cc2)cc(OC)c1OC,-2,21µM*,x,u,8,5
ON1C2CCCCC2N(O)C1c1ccccc1 (stereo unspecified),11,u,0%,0%,1,12
CN1[C@H](CC(=O)c2ccccc2)CCC[C@H]1C[C@@H](O)c1ccccc1,x,-20%,x,13%,x,x
COc1ccc(CCNC(=O)c2ccc3c(c2)N=C(C)c2cc(C)ccc2S3)cc1OC,x,15µM*,-4%,u,5,x
O=S(=O)(c1cccc2ccccc12)N1Cc2ccccc2-n2nncc2C1,8,12µM*,-3%,23µM*,3,24
c1ccc2c(c1)CSc1ccccc1C2C1=NCCN1 (stereo unspecified),9,u,1%,-14%,-15,-11
Cc1cccnc1-n1c(-c2ccco2)nc2ccccc2c1=O,21,u,-1%,-28%,1,5
Cc1nc2ccc(Cl)cc2c(=O)n1-c1cccc(Cl)c1,0,u,-1%,u,-2,7
CCOC(CN1CCN(CC(C)C(=O)c2ccccc2)CC1)c1ccccc1 (stereo unspecified),x,27µM*,x,u,-19,x
[O]=[Cr](=[O])([OH])[O][Cr](=[O])(=[O])[OH],x,17µM*,x,u,7,x
Cc1ccc(Cn2ccccc2=N)cc1,0,-23%,-21%,-8%,10,8
O=C(CC1CCCCC1)c1c(O)c2ccccc2oc1=O,16,u,1%,18µM*,7,19
CN1[C@H]2CC[C@@H]1C(C(=O)N1CCOCC1)=C(O)C2,10,-5%,0%,4%,20,1
Cn1nc(-c2ccc(C(=O)Nc3ccc(OC(F)(F)F)cc3)cc2)c2ccccc2c1=O,x,16µM*,-1%,9.2µM*,7,x
